BoNT F protease – BoNT F light chain protease inhibition | Multiplex microsphere protease cleavage assay, flow cytometry | inhibition, % at 10 µM | actives 0.22% (n = 360,000); in the data active = inhibition above about 35%, passing the limit was not always enough; inconclusive = no clear call, values can overlap the other calls
Anthrax LF prot – inhibitors of Bacillus anthracis lethal factor protease | actives 0.12% (n = 360,000) | multiplex microsphere protease cleavage assay, LF | inhibition, % at 10 µM | AID 588501 | P15917
Target sequence (P15917 whole entry, looked up): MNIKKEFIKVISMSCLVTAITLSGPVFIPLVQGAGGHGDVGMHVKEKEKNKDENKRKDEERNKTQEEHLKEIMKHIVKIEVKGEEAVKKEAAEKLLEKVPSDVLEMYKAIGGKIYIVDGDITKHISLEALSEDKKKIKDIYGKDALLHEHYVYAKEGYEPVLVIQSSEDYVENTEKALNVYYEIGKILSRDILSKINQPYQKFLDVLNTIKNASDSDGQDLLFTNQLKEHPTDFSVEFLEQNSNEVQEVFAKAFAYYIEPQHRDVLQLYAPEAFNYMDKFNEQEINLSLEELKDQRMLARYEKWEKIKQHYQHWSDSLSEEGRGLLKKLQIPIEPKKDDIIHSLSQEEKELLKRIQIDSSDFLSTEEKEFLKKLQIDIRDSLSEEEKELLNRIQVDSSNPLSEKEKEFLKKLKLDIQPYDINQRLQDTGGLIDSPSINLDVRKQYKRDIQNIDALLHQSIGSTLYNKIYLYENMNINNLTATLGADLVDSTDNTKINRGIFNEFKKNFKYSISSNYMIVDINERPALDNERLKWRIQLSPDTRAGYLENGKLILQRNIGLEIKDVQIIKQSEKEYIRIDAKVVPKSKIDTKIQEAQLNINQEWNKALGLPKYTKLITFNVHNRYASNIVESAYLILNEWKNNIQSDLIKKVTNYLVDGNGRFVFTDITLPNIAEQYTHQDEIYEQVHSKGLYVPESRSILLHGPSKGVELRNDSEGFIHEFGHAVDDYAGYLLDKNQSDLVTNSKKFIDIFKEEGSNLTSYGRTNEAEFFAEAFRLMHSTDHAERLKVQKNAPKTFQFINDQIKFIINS
BoNT A protease – inhibitors of Botulinum neurotoxin A light chain protease; multiplex microsphere protease substrate cleavage, flow cytometry; inhibition, % at 10 µM; actives 0.17% (n = 360,000)
Autofluor counter – counter-screen for toxin protease inhibitors: compound fluorescence | actives 3.1% (n = 360,000) | compound autofluorescence counterscreen, microsphere flow cytometry; hits give high values | fluorescence intensity (no concentration beside the values); in the data active = fluorescence intensity above about 16000; inconclusive = no clear call, values can overlap the other calls
Each line names hits and unclear results; the compound was inactive in the other large screens. Hits are enriched below; roughly 3.5% of the tested compounds scored in any of these assays. Cut-off read from the data, not from the text of the source, unless noted: active = inhibition above about 30%; inconclusive = no clear call, values can overlap the other calls; inactive = below that.

CC(=O)c1c(C)[nH]c(C(=O)CSc2nnc(-c3ccco3)n2Cc2ccccc2)c1C	Autofluor counter 16352
CCCCOc1ccc(CN(C)c2ncnc(N)n2)cc1	BoNT A protease inconclusive, Autofluor counter 22920
CCNC(=O)NC(=O)COC(=O)CCc1nc(=O)c2ccccc2n1C	none
CCC(=O)N(CCC(c1ccco1)c1ccccc1OC)Cc1cccs1 (stereo not drawn)	Autofluor counter 23755
CCOC(=O)CC(=O)CSc1nc(N)c(C#N)c(-c2ccc(Cl)cc2)c1C#N	Autofluor counter 16851
O=C(CSc1nccn1-c1ncc(C(F)(F)F)cc1Cl)c1ccc(Cl)cc1	Autofluor counter inconclusive
O=C(NC(=S)NCCN1CCOCC1)c1ccc(Cl)cc1	BoNT F protease 54
Cc1ccc(S(=O)(=O)N(C)C[C@H]2Oc3c(NC(=O)Nc4cccc5ccccc45)cccc3C(=O)N([C@@H](C)CO)C[C@@H]2C)cc1	none
CCN1CCN(c2ccc(NC(=O)c3ccc4c(c3)[nH]c(=O)n4Cc3ccc(F)cc3)cc2)CC1	none
COc1ccc(Cc2nnc(Cl)c3ccccc23)cc1OC	none
O=C(C1CSC2(c3ccc(F)cc3)CCC(=O)N12)N1CCCCCC1 (stereo not drawn)	Autofluor counter 20230
COc1cccc(NC(=O)CN(C)C(C)C(=O)Nc2cc([N+](=O)[O-])ccc2Cl)c1 (stereo not drawn)	none
O=c1ncn(-c2ccc(F)cc2)c2ncccc12	BoNT A protease inconclusive, Autofluor counter 20412
Cc1cc(-n2c(SCC(=O)NCc3cccs3)nc3n[nH]c(C)c3c2=N)ccc1Cl	Autofluor counter 23384
CCCOc1ccc(CN(C)c2ncnc(N)n2)cc1	BoNT F protease inconclusive
CCOCCNC(=O)c1ccccc1C(=O)NCCOCC	Autofluor counter 17947
O=C(NC1CCCCCC1)c1ccc(Cl)c(S(=O)(=O)N2CCOCC2)c1	none
O=C(CNC(=O)c1ccc(Br)cc1)NCCc1nc2ccccc2[nH]1	Autofluor counter 19972
COc1ccc(NC(=O)CSc2nnc(NC(=O)c3ccco3)s2)cc1OC	none
CC(C)[C@H](NC(=O)c1cccc(CN(Cc2ccccc2)C(=O)/C=C/c2ccccc2)c1)C(=O)O	BoNT F protease inconclusive, Autofluor counter inconclusive
COc1cc(Cl)ccc1OC1(C)CCN(Cc2c(F)cccc2F)C1 (stereo not drawn)	none
CC(=O)c1c(O)cc(C)n(Nc2nc(C)cc(C)n2)c1=O	BoNT A protease inconclusive, Autofluor counter 21656
Cc1ccc(C)c(S(=O)(=O)N2CCN(C(=O)c3cncc(Br)c3)CC2)c1	none
CSc1ccc(C(=O)N2CCC(CCC(=O)NCc3ccc(F)cc3)CC2)cc1	none
O=S(=O)(Nc1ccc2c(c1)OCO2)c1ccc(F)c(F)c1	none
O=c1[nH]c(CO)nc2c1oc1ccccc12	none
CCc1c(C)sc(NC(=O)CSc2nc3c(c(C(F)(F)F)n2)CCc2ccccc2-3)c1C#N	Autofluor counter 21133
O=C(CSCc1cnn(-c2ccccc2)c1-n1cccc1)NCc1ccccn1	none
CSc1cccc(NC(=O)/C=C/c2cccc(Cl)c2)c1	none
Cc1ccccc1NC(=S)N(C)Cc1cn(C)c2ccccc12	none
CSc1ccc(/C=N/NC(=O)c2cccs2)cc1	BoNT F protease 45, Anthrax LF prot inconclusive
CCc1sc(NC(C)=O)nc1-c1ccccc1	none
CCOC(=O)CN(C(=O)CSc1nnc(CNc2ccc(C)cc2C)o1)c1ccccc1	Autofluor counter 21560
CC(C)(CN1CCN(c2ccccc2)CC1)NS(=O)(=O)c1ccccc1	none
Cc1cccn2cc(-c3ccccc3)nc12	none
CCOC(=O)c1c(C)[nH]c(C(=O)OCC(=O)c2ccccc2)c1C	none
Cn1cc(C(=O)NC2CCCCC2)c(=O)c2cc(S(=O)(=O)N3CCCC3)ccc21	none
COc1cc(/C=C/C(=O)c2ccc(Cl)s2)cc(OC)c1O	BoNT A protease inconclusive, Autofluor counter 21357
C=CCc1ccccc1OCC(O)CN1CCN(c2ccc(OC)cc2)CC1 (stereo not drawn)	BoNT A protease inconclusive, Autofluor counter 23665
Cc1ccc(S(=O)(=O)N2CCN(C(=O)COC(=O)Cc3ccc(Cl)cc3)CC2)c(C)c1	none
CCOC(=O)Cn1nnnc1CN(Cc1cccs1)Cc1cc2cc(C)ccc2[nH]c1=O	Autofluor counter 16529
COc1ccc(N2CCN(S(=O)(=O)/C=C/c3ccccc3)CC2)cc1	none
CCOC(=O)C1C(=O)NC(SC)=C(C#N)C1c1ccccc1F (stereo not drawn)	Autofluor counter 22567
N#C/C(=C\c1ccccc1)C(=O)Nc1ccccn1	BoNT F protease 39.8
Cc1cccc(Sc2c([N+](=O)[O-])ncn2C)c1	Autofluor counter 23323
Cc1nc(SCc2nc3ccc(Br)cc3[nH]2)c2oc3ccccc3c2n1	none
Cc1ccc(S(=O)(=O)CC2CSc3nc4ccccc4n32)cc1 (stereo not drawn)	none
CCN(CC)S(=O)(=O)c1ccc(Cl)c(C(=O)NC)c1	none
Cc1ccc(C(=O)O/N=C2\CCSc3ccc(C)cc32)cc1	BoNT A protease inconclusive, Autofluor counter 19396
CC1(C)Cc2cccc(OCC(=O)Nc3ccccc3N3CCOCC3)c2O1	Autofluor counter 16540
